Screening data as filed in PubChem BioAssay.
The list is not random: actives were taken first. Their share in the collection is about 27%.
CYP2C19 inhib: human CYP2C19 inhibition; 96,000 compounds, 21% hits; CYP2C19 Supersomes, luciferin-H EGE luminescence, 30 min; P33261; inhibition, % at 5 µM; AID 778;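 active means CYP2C19 inhibition above a set limit at 5 µM in the primary screen, cut at about 50% in these data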;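 further: plate controls were negative control wells for no effect and 2.5 mM tranylcypromine positive control for full effect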
Target sequence (P33261 whole entry, looked up): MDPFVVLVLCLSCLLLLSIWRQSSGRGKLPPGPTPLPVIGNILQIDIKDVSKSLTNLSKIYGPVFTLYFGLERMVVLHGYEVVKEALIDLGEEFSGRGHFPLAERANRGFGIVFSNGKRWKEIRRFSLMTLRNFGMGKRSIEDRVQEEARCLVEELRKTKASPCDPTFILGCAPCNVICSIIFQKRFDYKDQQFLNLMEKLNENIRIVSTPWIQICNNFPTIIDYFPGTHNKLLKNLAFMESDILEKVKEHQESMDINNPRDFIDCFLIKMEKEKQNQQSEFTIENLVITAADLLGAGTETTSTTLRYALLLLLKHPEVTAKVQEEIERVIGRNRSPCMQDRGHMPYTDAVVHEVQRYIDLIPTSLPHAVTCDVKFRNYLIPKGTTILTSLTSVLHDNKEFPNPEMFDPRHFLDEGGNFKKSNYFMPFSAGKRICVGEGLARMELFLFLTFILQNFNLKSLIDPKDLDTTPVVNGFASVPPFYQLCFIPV
CYP2C9 activ: increases human cytochrome P450 2C9 activity | P11712 | recombinant CYP2C9, luciferin-H conversion, luminescence; hits give high values; factor 1 = untreated enzyme, 0 = blocked | 96,000 compounds, 1.4% hits | activation factor at 5 µM;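 active means activation factor of 2 or more for CYP2C9 at a 5 µM dose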;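 further: 0 = sulfaphenazole-blocked wells and 1 = vehicle-only wells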
sEH activator: increases human soluble epoxide hydrolase activity | 91,000 compounds, 0.04% hits | P34913 | activation, % at 2 µM | purified human sEH enzymatic activity, activator screen; in the data active means activation above about 37%
CYP2C19 act: cytochrome P450 2C19 (human) activation; activation factor at 5 µM; AID 1025; recombinant CYP2C19, luciferin-H EGE luminescence; hits give high values; 0 = fully inhibited enzyme, 1 = untreated enzyme; 96,000 tested, under 10 active; P33261;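 active means activation factor of at least 2 at 5 µM in the primary screen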;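 further: 0 = wells with 2.5 mM tranylcypromine and 1 = vehicle-only wells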
sEH inh: blocks human soluble epoxide hydrolase activity | P34913 | recombinant human sEH enzymatic activity assay | inhibition, % at 2 µM | 91,000 compounds, 0.34% hits; in the data active means inhibition above about 80%
CYP2C9 inh: blocks human cytochrome P450 2C9. P11712. 96,000 compounds, 20% hits. AID 777. inhibition, % at 5 µM. CYP2C9 Supersomes, luciferin-H conversion, luminescence;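 active means blocking of liver enzyme CYP2C9 beyond about 50% at 5 µM, limit read from the data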
* = called active by the depositor; / = no result given.

SMILES | CYP2C19 inhib | CYP2C9 activ | sEH activator | CYP2C19 act | sEH inh | CYP2C9 inh
O=C(Nc1cccc(-c2cn3cccnc3n2)c1)c1ccco1 | 6 | 0.8 | 16 | 0.9 | -17 | 23
O=C(CN1C(=O)COc2ccccc21)N1CCN(c2ccccc2F)CC1 | 44 | 1 | / | 0.6 | / | -3
Cn1c(=O)n(CC(=O)N2CCOCC2)c2ccccc21 | / | / | 2 | / | 1 | /
O=C(Nc1cccnc1)Nc1ccccc1Cl | -4 | 1.1 | -1 | 1 | 1 | -10
Cc1cccc(NC(=O)CN(C)S(=O)(=O)c2ccccc2)n1 | 19 | 0.8 | -2 | 0.8 | 2 | 23
Cc1c(N2C(=O)CSC23C(=O)Nc2ccccc23)c(=O)n(-c2ccccc2)n1C (centres undefined) | 22 | 1 | 6 | 0.8 | -7 | -3
C(=N\n1cnnc1)/c1ccccc1OCCOc1ccccc1 | 78* | 0.7 | / | 0.2 | / | 29
CCOC(=O)C1=C(C)NC(C)=C(C(=O)OCC)C1C(=O)OCC(=O)N1c2ccccc2CC1C (centres undefined) | 93* | 0 | 15 | 0.1 | -15 | 100*
Cc1ccc(-n2c(SCc3ccc([N+](=O)[O-])cc3)nc3ccccc3c2=O)cc1 | 18 | 0.5 | -1 | 0.8 | 3 | 47
O=S(NC1CCCCC1)C12CC3CC(CC(C3)C1)C2 (centres undefined) | 8 | 1.1 | / | 0.9 | / | -7
C=CCOc1ccc(C(=O)NC2CCCCC2)cc1 | 3 | 0.9 | 1 | 1 | 0 | 11
O=C(N/N=C/c1cn(-c2ccccc2)nc1-c1ccc(F)cc1)c1ccc2c(c1)OCO2 | 34 | 0.4 | -10 | 0.7 | 9 | 64*
CC(Sc1nnnn1-c1ccccc1)C(=O)Nc1ccc(Cl)cn1 (centres undefined) | 87* | 0.2 | 14 | 0.1 | -15 | 80*
CCCSc1nc(N2CCOCC2)c2c(c1C#N)CCCC2 | 59* | 0.1 | -9 | 0.4 | 9 | 93*
COc1ccc(NC(=O)CSc2nnc(N)s2)cc1 | 1 | 0.9 | -2 | 1 | 2 | 10
Cc1nn(Cc2ccccc2Cl)c(C)c1NC(=O)NC12CC3CC(CC(C3)C1)C2 | 15 | 0.7 | -91 | 0.9 | 91* | 27
COc1ccc(N2CC(O)=C(c3nc4ccccc4s3)C2=N)c(OC)c1 | 55* | 1 | / | 0.4 | / | 4
Cn1nnnc1SCC(=O)Nc1c(Cl)cccc1Cl | 10 | 0.8 | 11 | 0.9 | -13 | 15
COC(=O)C1CCN(C(=O)COc2cc3sc(C)nc3c3sccc23)CC1 | 22 | 1.1 | -12 | 0.8 | 12 | -11
c1ccc(COc2ccc(OCCCn3cncn3)cc2)cc1 | 94* | 0 | -7 | 0.1 | 6 | 96*
CCC(C)(C(=O)NC1CCCCC1)N(Cc1ccco1)C(=O)c1ccc2c(c1)OCO2 (centres undefined) | 83* | 0.4 | 7 | 0.2 | -7 | 60*
Cc1ccc(-c2nnn(CCC(=O)NC3CCCC3)n2)cc1 | 45 | 0.2 | -4 | 0.5 | 2 | 76*
CCCn1c(SCC(=O)c2ccc(CC)cc2)n[nH]c1=O | 0 | 0.9 | -3 | 1 | 1 | 11
CCOc1ccc(OCC(=O)Nc2ccc(S(=O)(=O)Nc3cc(C)nc(C)n3)cc2)cc1 | -5 | 1 | -3 | 1.1 | 6 | -1
COC(=O)c1ccc(OC)c(CSc2nnc(COc3ccc(OC)cc3)o2)c1 | 38 | 0.3 | / | 0.6 | / | 69*
SMILES | CYP2C19 inhib | CYP2C9 activ | sEH activator | CYP2C19 act | sEH inh | CYP2C9 inh
O=C(c1ccccn1)c1conc1C(=O)c1ccc(Br)cc1 | 86* | 0.4 | -6 | 0.1 | 8 | 57*
CCOc1ccc(C(=O)N2CCCCCC2)cc1 | 32 | 0.9 | -10 | 0.7 | 12 | 11
O=c1c2ccccc2nc(-c2ccco2)n1CCCn1ccnc1 | 69* | 0.3 | -8 | 0.3 | 7 | 65*
Nc1nonc1-c1nc2ccccc2n1CC(=O)NC1CCCC1 | 52* | 0.7 | / | 0.5 | / | 33
Cc1c(NC(=O)c2n[nH]c(=O)c3ccccc23)c(=O)n(-c2ccccc2)n1C | -20 | 1.3 | 0 | 1.2 | 2 | -27
CC(C)=CC(=O)NCc1c(Cl)cccc1-n1cccc1 | 10 | 0.8 | -9 | 0.9 | 9 | 21
COc1cc(/C=N/NC(=O)c2cc(C34CC5CC(CC(C5)C3)C4)[nH]n2)ccc1O | 22 | 1.6 | -1 | 0.8 | 4 | -56
COc1ccc(-c2cc(C(=O)N(C)Cc3ccccc3)no2)cc1OC | 21 | 0.5 | 1 | 0.8 | 0 | 50*
CN1CCN(C(c2cccc(C(F)(F)F)c2)c2nnnn2Cc2ccccc2)CC1 (centres undefined) | 52* | 0.6 | / | 0.5 | / | 43
CSc1nc(C2CC2)cc(-c2cccs2)c1C#N | 5 | 1.2 | 12 | 0.9 | -13 | -16
CC(=O)c1cc2c(cc1NC(=O)C1CC1)OCO2 | / | / | 11 | / | -6 | /
Cc1occc1-c1nnc(SCC(=O)Nc2nccs2)n1CCc1ccccc1 | 40 | 0.7 | 25 | 0.6 | -24 | 26
COc1ccc(OC)c(C(=O)c2oc3ccccc3c2NC(C)=O)c1 | 98* | 0.5 | / | 0 | / | 49
c1ccc(-c2nn3c(Cn4nnc5ccccc54)nnc3s2)cc1 | 14 | 0.9 | -6 | 0.9 | 6 | 13
COc1ccc(-c2noc(CCC(=O)NCc3cccnc3)n2)cc1OC | 19 | 0.5 | / | 0.8 | / | 54*
Cc1ccc2occ(/C=N/O)c(=O)c2c1 | -1 | 1 | -15 | 1 | 15 | 3
O=C(CSCc1ccccc1Cl)NN1C(=O)c2ccccc2C1=O | 49 | 0.5 | 0 | 0.5 | 2 | 51*
CC1=C(C(=O)OCc2ccccc2)C(c2ccsc2)C(C#N)=C(N)O1 (centres undefined) | / | / | -20 | / | 22 | /
Cc1ccccc1N1C(=O)N(c2cccc(C(F)(F)F)c2)C2CS(=O)(=O)CC21 (centres undefined) | 63* | 0.8 | -6 | 0.4 | 6 | 20
CCOc1ccc(NS(=O)(=O)c2cc(Cl)ccc2OC)cc1 | 43 | 0.1 | -17 | 0.6 | 18 | 91*
COc1cc(/C=c2\sc3nc(-c4ccncc4)nn3c2=O)ccc1OC(C)=O | 60* | 0.2 | 14 | 0.4 | -13 | 76*
O=C(Nc1nc(-c2nc3ccccc3s2)cs1)C1CC1 | 51* | 0.8 | / | 0.5 | / | 19
CN1/C(=C\C=Nc2ccccc2)C(C)(C)c2ccccc21 | 1 | 1 | 0 | 1 | 0 | 1
CCn1c(COc2ccccc2)nnc1SCC(=O)CC(=O)Nc1ccccc1OC | 29 | 2.1* | 11 | 0.7 | -12 | -105
Cc1ccc(S(=O)(=O)N2CCOCC2)cc1C(=O)NCc1ccc2c(c1)OCO2 | 25 | 0.5 | -9 | 0.8 | 12 | 48
O=[N+]([O-])c1cc2c(cc1/C=N\NS(=O)(=O)c1ccccc1)OCO2 | 46 | 0.2 | 5 | 0.5 | -5 | 82*
Cc1ccccc1NC(=O)C(NS(=O)(=O)c1ccc2c(c1)c(=O)n(C)c(=O)n2C)c1ccccc1 (centres undefined) | 10 | 0.8 | / | 0.9 | / | 17
Cc1nc2nc(SCC(=O)NCCN3CCOCC3)nn2c(C)c1Cc1ccccc1 | 30 | 0.7 | -5 | 0.7 | 8 | 30
